# Only some compounds are listed: those with a hit (about 2.7% of all), similar ones and a draw of the others.
# 12-LOX inh = Primary qHTS assay for inhibitors of human arachidonate 12S-lipoxygenase (ALOX12): Round 2. Polyunsaturated fatty acid lipoxygenase ALOX12 (Homo sapiens), P18054. purified 12hLO, xylenol orange hydroperoxide absorbance. Potency, µM (top dose mostly 108 µM), for the others: top-dose activity change, negative = inhibition, actives largely listed as inhibitors. 580,000 tested, 1.1% active. AID 1671190, 2021; also: potency is read from the fitted curve at half-maximal effect; % is scaled to controls: 0 for no effect and ±100 for the full control effect
# Target sequence (P18054 whole entry, looked up): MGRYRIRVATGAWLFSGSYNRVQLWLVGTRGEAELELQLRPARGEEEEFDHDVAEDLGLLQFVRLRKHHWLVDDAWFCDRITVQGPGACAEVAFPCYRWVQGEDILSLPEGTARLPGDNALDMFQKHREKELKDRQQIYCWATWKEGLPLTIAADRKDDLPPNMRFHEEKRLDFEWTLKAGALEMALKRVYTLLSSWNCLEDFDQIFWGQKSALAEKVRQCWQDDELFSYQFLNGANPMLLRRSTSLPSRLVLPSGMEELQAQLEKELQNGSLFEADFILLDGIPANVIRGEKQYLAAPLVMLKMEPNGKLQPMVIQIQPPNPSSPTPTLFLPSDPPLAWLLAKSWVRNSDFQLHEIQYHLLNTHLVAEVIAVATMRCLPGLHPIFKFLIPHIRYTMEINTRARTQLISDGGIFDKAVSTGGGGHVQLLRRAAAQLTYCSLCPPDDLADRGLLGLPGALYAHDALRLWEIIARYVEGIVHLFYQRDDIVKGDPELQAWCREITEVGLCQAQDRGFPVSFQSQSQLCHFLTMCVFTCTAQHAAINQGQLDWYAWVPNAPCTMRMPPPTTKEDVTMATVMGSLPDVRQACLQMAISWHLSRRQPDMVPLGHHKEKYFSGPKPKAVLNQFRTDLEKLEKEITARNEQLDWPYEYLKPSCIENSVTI
#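 Purified human 12hLO at 150 nM in 25 mM Hepes, 0.01% Triton X-100, pH 7.0, preincubated 15 min at room temperature with compound. Reaction started with 40 uM arachidonic acid, 30 min at room temperature. Hydroperoxide measured by Fe-xylenol orange, 573/405 nm absorbance ratio.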
# A549 tox = Nrf2 qHTS screen for inhibitors: counterscreen for cytotoxicity | 390,000 tested, 0.16% active | Potency, µM (highest dose often 46 µM), inactives show at the highest dose activity change, negative = cytotoxicity, actives largely listed as inhibitors | AID 504648, 2011 | A549 ARE-Fluc cells, CellTiter-Fluor viability, 18-24 h; also: potency is read from the fitted curve at half-maximal effect; % is scaled to controls: 0 for no effect and ±100 for the full control effect
#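 A549 ARE_Fluc cells in 5% FBS OPTI-MEM were exposed to compounds in concentration-response for 18-24 h at 37 deg C. Viability was read by CellTiter-Fluor fluorescence (Ex 405/Em 525) after 30 min, before the luciferase read.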
# LDHA inh = qHTS assay for inhibitors of human lactate dehydrogenase; L-lactate dehydrogenase A chain (Homo sapiens), P00338; purified LDHA, NADH/diaphorase-resazurin fluorescence; active compounds read low; activity change, % (values are at about 110 or 230 µM); 480,000 tested, 0.15% active; AID 1347041, 2019; in the data active = activity change below about -30%; inconclusive = mostly about -25% to -30%;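 also: plate controls were DMSO wells for no effect and wells without enzyme for full effect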
#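 LDH5 2 nM; NADH 0.06 mM, pyruvate 0.2 mM; 200 mM Tris pH 7.4, EDTA, Tween-20; 5 min RT. Detection: diaphorase 0.133 mg/mL + resazurin 37 µM, fluorescence ex540/em590 at 0 and 20 min; normalized to enzyme-free and DMSO wells.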
# Nrf2 activator = qHTS of Nrf2 Activators; AREc32 ARE-luciferase reporter (MCF7-derived line), luminescence, 24 h; Potency, µM (series often up to 46.1 µM), for the others: top-dose activation, hits mostly activators; 410,000 tested, 0.31% active; AID 624171, 2012; also: potency is read from the fitted curve at half-maximal effect; % of control where 0% means no effect; nearly all actives have a fitted effect of over 65% in size
#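 Cells of the AREc32 ARE-luciferase line are plated in OPTI-MEM containing 5% FBS and left overnight at 37 deg C. Compounds are pinned in, incubation continues 24 hr, and firefly luciferase signal is then measured.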
# Nrf2 inh = Nrf2 qHTS screen for inhibitors. A549 ARE-Fluc reporter, luciferase luminescence, 18-24 h. Potency, µM (titrated, usually from 46 µM), for the others: top-dose activity change, negative = inhibition, actives largely listed as inhibitors. 360,000 tested, 2.1% active; also: potency is read from the fitted curve at half-maximal effect; % is scaled to controls: 0 for no effect and ±100 for the full control effect; nearly all actives have a fitted effect of over 60% in size
#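 Two sequential reads on A549 ARE_Fluc cells exposed to compound for 18-24 h: a CellTiter-Fluor fluorescence read for viability, then a luciferase luminescence read for Nrf2/ARE activity.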
# ERG Ets-DNA blk = qHTS for Small Molecule Inhibitors of the ERG Ets/DNA interaction; Potency, µM (highest dose often 76.9 µM), without a hit: at the top dose FP activity, negative = inhibition, actives largely listed as inhibitors; AID 624246, 2012; 370,000 tested, 0.028% active; fluorescence polarization, His-ERG Ets domain / labelled DNA; Transcriptional regulator ERG (Homo sapiens), P11308; active = well fitted inhibition curve with a large enough effect in the polarisation, with a control signal flat; inconclusive = small, poorly fitted or top-dose-only effect, or effect the other way, or a change in a side signal; inactive = no such curve, though single readings can be large or run the other way; the % refers to the polarisation;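 also: polarization taken with two DNA probes labelled with fluorescein and Texas red; potency is read from the fitted curve at half-maximal effect; % of control where 0% means no effect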
#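 His-tagged ERG Ets domain (1 uM in the protein solution; 300mM KCl, 50mM Tris-HCl, 1mM EDTA, 1mM DTT, pH 7.5) received compound, then a probe mix of 5 nM fluorescein-DNA and 100nM Texas-615-DNA. Fluorescence polarization was read for both dyes.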
# * hit, by the source's call; ? = inconclusive; nt = no result given; [ ] = dose if it differs, or a comment. Unless noted, calls follow the shape of the dose curve; as a rule, active = well fitted curve in the direction sought with a large enough effect; inconclusive = small, poorly fitted or top-dose-only effect, or another doubt; inactive = no such curve, though single readings can be large; an effect the other way counts as inactive or inconclusive.
SMILES,12-LOX inh,A549 tox,LDHA inh,Nrf2 activator,Nrf2 inh,ERG Ets-DNA blk
COC(=O)C1=C(c2ccc(F)cc2OCc2ccccc2)C[C@@H]2CC[C@H]1N2C(=O)NCc1ccc(OC)cc1,-4%,-17%,-2,0%,?,12%
CCCc1nc2ccc(Br)cc2c(=O)n1-c1ccc([N+](=O)[O-])c(C(F)(F)F)c1,-8%,-23%,2,6%,21µM*,7%
COC(=O)C1=C(c2ccc(F)cc2OCc2ccccc2)C[C@@H]2CC[C@H]1N2C(=O)NCCc1ccc(F)cc1,1%,?,1,-2%,18µM*,-4%
CC1=NOC2(CCN(Cc3ccccc3)C2)C1 (stereo not drawn),2%[176 µM],nt,nt,nt,nt,nt
CN(C)c1ccc(/C=C/C=C/c2sc3ccccc3[n+]2C)cc1,?,-12%,0,3%,?,91%
Cc1c(CC(=O)N2CCN(C(c3ccccc3)c3ccccc3)CC2)c(=O)oc2cc(O)ccc12,6%,nt,16,nt,nt,nt
CCC1(OC(=O)CN)C(=O)OCc2c1cc1n(c2=O)Cc2cc3ccccc3nc2-1 (stereo not drawn),nt,?,-5,0%,0.58µM*,1%
C#CCOc1cccc(C2SCC(=O)Nc3c2c(C)nn3-c2ncnc3nc[nH]c23)c1 (stereo not drawn),-3%,nt,7,nt,nt,nt
CC=C(C)C1(CCC)C(=O)NC(=S)NC1=O,32µM*,0%,0,-2%,6%,-9%
O=C1NC(=O)C(=Cc2ccccc2OCCOc2ccc([N+](=O)[O-])cc2)C(=O)N1,nt,-8%,-81*,3%,16%,4%
C[N+]1(CC(COCc2ccccc2)OC(=O)Cc2ccccc2)CCOCC1 (stereo not drawn),40µM*,8%,?,1%[9.22 µM],2%,-3%
CCOc1ccc(-c2cc(C)[n+](CCO)c(-c3ccc(OCC)cc3)c2)cc1,3%,-7%,-8,0%,12µM*,-4%
COc1cc2c(cc1OCc1ccccc1)N(C(=O)c1ccccc1OC)CC21CCN(C)CC1,-6%,nt,nt,nt,nt,nt
Cc1ccc(NC(=O)C2CCCN2S(=O)(=O)c2ccc3c(c2)CCCC(=O)N3)cc1Cl (stereo not drawn),-37%,0%,1,5%,?,?
COc1cc2c(cc1CCc1ccccc1)N([S+](=O)([O-])c1ccc3c(c1)CCO3)CC21CCN(C(C)=O)CC1,-9%,nt,nt,nt,nt,nt
CCC(=NCCc1c[nH]c2ccccc12)c1c(O)n(-c2ccc(C)cc2)c(=O)[nH]c1=O,-3%,?,1,2%,?,7%
CN1C(=O)C(=Cc2ccccc2OCCOc2ccc([N+](=O)[O-])cc2)C(=O)N(C)C1=O,?,0%,-19,1%,-4%,-11%
CN1CCNc2cc(Nc3ccc(F)c(Cl)c3)ncc2C1,-16%[176 µM],nt,nt,nt,nt,nt
CCn1nc(C)c(CN2CCCC(C(=O)c3cccc(OC(C)C)c3)C2)c1C (stereo not drawn),-2%,0%,-11,0%,10µM*,9%
COC12C(COC(N)=O)C3=C(C(=O)C(C)=C(N)C3=O)N1CC1C2N1C (stereo not drawn),31%,-23%,17,2%,0%,7%
O=[N+]([O-])c1ccccc1-c1cc(-c2ccccc2)cc(-c2ccccc2)[n+]1Cc1ccccc1Cl,-18%,?,4,-2%,21µM*,-2%
O=Cc1cn(Cc2ccccc2F)c2ccccc12,?,-13%,-12,5%,-18%,-4%
